# Data: PubChem BioAssay
# The source made the active and inactive calls.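 Rule for the calls: active = viability at or below 10% of carrier control in both of two separate runs; inconclusive = viability at or below 10% in only one of the two runs; inactive = the rest.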
# Experiment: reduced viability of SK-BR-3 breast cancer cells – cell-based, 24 h, human, pilot screen (AID 572);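 note: compound exposure lasted between 18 and 24 h rather than exactly 24 h; 100% = carrier-treated control wells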
# Conditions: SK-BR-3 viability, CellTiter-Glo luminescence, at 10 µM, stronger effect = lower value
row,Compound,viability
1,CC1C(c2ccccc2)N(C)CCC12NC(=O)NC2=O (stereo not drawn),89% (inactive)
2,COC(=O)c1cc(Br)c(=O)n(CCN2CCOCC2)c1,102% (inactive)
3,O=C(Nc1ccccc1C(=O)N1CCN(c2ccccc2)CC1)c1ccco1,96% (inactive)
4,CC(C)CCNC(=O)NC(=O)COc1ccccc1C#N,92.5% (inactive)
5,Cc1ccc2c(Cl)cc(Cl)c(OCc3c(C)noc3C)c2n1,102% (inactive)
6,O=C(c1cccc(Cl)c1)N1CCN(Cc2ccncc2)CC1,92% (inactive)
7,Cn1c(=N)n(CC(=O)O)c2ccccc21,108% (inactive)
8,O=C(Nc1ccccc1)c1cccc(N2CCCC2=O)c1,93% (inactive)
9,Fc1ccc(-c2csc3nnc(SCc4cccnc4)n23)cc1,108% (inactive)
10,COc1ccc(CNC(=O)c2cc(-c3ccc(OC)c(OC)c3)on2)cc1,116% (inactive)
11,CCN(CC)CCOC(=O)c1c(C)oc2ccc(O)cc12,102% (inactive)
12,COc1ccccc1Nc1ccc(C(=O)NC2CCCCC2)cn1,100% (inactive)
13,CCCCn1nnnc1SCC(=O)Nc1cccc(C)n1,108% (inactive)
14,COc1nc(OC)nc(N2CCC(C(=O)NC3CCCCCC3)CC2)n1,95.5% (inactive)
15,COC(=O)[C@H](C)NC(=O)Nc1cc(OC)ccc1OC,121% (inactive)
16,Cc1ccc(CNC(=O)C2CCCN(S(=O)(=O)c3cccnc3)C2)cc1 (stereo not drawn),92.5% (inactive)
17,OCc1nc2ccccc2n1CC(O)Cn1ccc2ccccc21 (stereo not drawn),97.5% (inactive)
18,Cc1cc(C)cc(N2CCCn3c2nc2c3c(=O)n(CCN3CCOCC3)c(=O)n2C)c1,101% (inactive)
